Compound activity: PubChem, National Center for Advancing Translational Sciences (NCATS)
CCT chaperon mod – High-Throughput Screening for Modulators of Cytosolic Chaperonin Activity. activity change, % (test concentration not listed), hits read low. purified chaperonin ATPase assay, HTRF ADP detection, 30 min. AID 651819, 2012. 360,000 compounds, 0.3% hits; in the data active means activity change below about -30%
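First, chaperonin was dispensed at 40 nM or 20 nM final depending on batch activity. Next, compounds were pinned at 76 uM and ATP added at 10 uM. After 30 min at 37 °C, ADP detection reagents ran 30 min at ambient temperature.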
Nrf2 block – Nrf2 qHTS screen for inhibitors | A549 ARE-Fluc reporter, luciferase luminescence, 18-24 h | Potency, µM (top dose mostly 46 µM), usual class: inhibitors | 360,000 compounds, 2.1% hits | AID 504444, 2011; further: nearly all actives have a fitted effect of over 60% in size
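Concentration-response testing used A549 ARE_Fluc cells at 5000 cells/well. Following an 18-24 h compound incubation, viability was read by fluorescence (Ex 405/Em 525) and luciferase output by luminescence.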
A-T KAP1 phos – qHTS Assay for Identifying a Potential Treatment of Ataxia-Telangiectasia. F2112 A-T fibroblasts, KAP-1 phosphorylation AlphaLISA; neocarzinostatin DNA damage 30 min before lysis. Potency, µM (titrated, usually from 57.5 µM), hits mostly activators. 320,000 compounds, 0.19% hits. AID 485349, 2010; further: nearly all actives have a fitted effect of over 45% in size
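hTERT-immortalized A-T patient fibroblasts (F2112), 500 cells/well in OPTI-MEM, 1% FBS, got compounds for 60 min, then NCS for 30 min at 37C. Lysates were then assayed for phospho-KAP-1 by AlphaLISA (anti-pKAP1 donor, anti-KAP1 acceptor beads), 6 hr at 25C.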
A549 viability – Nrf2 qHTS screen for inhibitors: counterscreen for cytotoxicity | A549 ARE-Fluc cells, CellTiter-Fluor viability, 18-24 h | AID 504648, 2011 | Potency, µM (doses to about 46 µM), usual class: inhibitors | 390,000 compounds, 0.16% hits
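A549 ARE-Fluc cells in 5% FBS OPTI-MEM, 5000 cells/well, rested 2 h then exposed to compounds in concentration-response for 18-24 h at 37 °C. Viability by CellTiter-Fluor fluorescence (Ex 405/Em 525) after 30 min; luciferase luminescence (BugLite, 15 min, RT) read afterwards.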
TCR activator – Activators of T cell receptors: qHTS campaign | primary human leukocytes, anti-CD3, IL-2 HTRF, 48 h | Potency, µM (top dose mostly 9.22 µM), hits mostly activators | 330,000 tested, under 10 active | AID 504894, 2011
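Readout: HTRF IL-2, Eu-cryptate/d2 antibody pair, 320nm excitation, 665nm emission. Stimulus: a-CD3 beads, no co-stimulation. Cells: primary human leukocytes. Exposure: 48 hr with compound.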
Nrf2 ARE act – qHTS of Nrf2 Activators | Potency, µM (top dose mostly 46.1 µM), actives largely listed as activators | AREc32 ARE-luciferase reporter (MCF7-derived line), luminescence, 24 h | 410,000 compounds, 0.31% hits | AID 624171, 2012; further: nearly all actives have a fitted effect of over 65% in size
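Each well held 1000 AREc32 cells, which were incubated with compound for 24 hr at 37 deg C after overnight attachment, and ARE reporter activity was quantified by firefly luciferase luminescence.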
Each line names hits and unclear results; the compound was inactive in the other large screens. Sampled rows, rich in hits. Any-hit rate of the full collection: about 2.6%. Unless noted, the call rests on the fitted dose curve; in most records, active means well fitted curve in the direction sought with a large enough effect; inconclusive means small, poorly fitted or top-dose-only effect, or another doubt; inactive means no such curve, though single readings can be large; an effect the other way counts as inactive or inconclusive.

O=C(NCC1COc2ccccc2O1)c1ccc(F)c(S(=O)(=O)N2CCOCC2)c1 (stereo not given)	none
CCOC(=O)c1c(C)nc2sc3c(=O)n(-c4ccc(C(C)=O)cc4)nnc3c2c1-c1ccc(Cl)cc1	Nrf2 block 18µM, A549 viability inconclusive
CCc1nnc(NC(=O)CSc2nccn2-c2ccccc2)s1	CCT chaperon mod -38
O=C(N/N=C/C(Br)=C\c1ccccc1)c1ccc2nc[nH]c2c1	Nrf2 ARE act 22µM
Cc1ccc(C)c(CN2C(=O)C(O)(c3c[nH]c4ccccc34)c3ccccc32)c1 (stereo not given)	Nrf2 block inconclusive, A549 viability inconclusive (no result: CCT chaperon mod, A-T KAP1 phos, TCR activator)
CC12CCC(=O)C=C1CCC1C2CCC2(C)C(c3csc(N)n3)CCC12 (stereo not given)	Nrf2 block 18µM, A549 viability inconclusive (no result: A-T KAP1 phos)
CN(C)C(=O)c1ccc(NC(=O)COC(=O)C2(c3ccccc3)CCCC2)cc1	Nrf2 block 16µM (no result: TCR activator)
CC1=CC(c2ccccc2)n2nc(N)nc2N1 (stereo not given)	CCT chaperon mod -86.9 (no result: A-T KAP1 phos)
O=c1ccc2cc(S(=O)(=O)Nc3ccc(F)c(Cl)c3)ccc2[nH]1	none (no result: CCT chaperon mod, Nrf2 block, A-T KAP1 phos, TCR activator)
Cc1ccccc1NC(C)C(=O)N/N=C/c1ccccc1OCc1cccc(Br)c1 (stereo not given)	Nrf2 block 15µM
COC(=O)C1=C(C)NC2=C(C(=O)CCC2)C1c1cn(Cc2ccc(Cl)cc2Cl)nc1-c1ccccc1 (stereo not given)	Nrf2 block 26µM, A549 viability inconclusive
CCOc1ccc(CNC(=O)c2cccn2-c2nnc(N3CCCCC3)s2)cc1OC	none (no result: CCT chaperon mod, A-T KAP1 phos, TCR activator)
O=S(=O)(NC1CCCC1)c1ccc(S(=O)(=O)N(Cc2cccs2)CC2CCCO2)cc1 (stereo not given)	Nrf2 block 18µM
CCN(CC)S(=O)(=O)c1ccc(NC(=O)CSc2ncnc3ccccc23)cc1	Nrf2 block inconclusive
Cn1cc(C(=O)c2ccc(Cl)cc2Cl)cc1C(=O)N/N=C(\N)COc1ccc(Cl)cc1	Nrf2 block 13µM
CCc1nnc(NC(=O)CSc2nccn2-c2cccc(C)c2)s1	none
COc1ccc(CC2C(=O)Nc3ccc(Br)cc32)cc1OC (stereo not given)	none (no result: CCT chaperon mod, A-T KAP1 phos, TCR activator)
COc1ccc(/C(C)=C2\SC(=S)N(CCC(=O)O)C2=O)cc1	none (no result: Nrf2 block)
Cc1ccc(SCc2nc(-c3ccc(C(=O)NCc4ccccc4Cl)cc3)oc2C)cc1	Nrf2 block 15µM (no result: CCT chaperon mod, A-T KAP1 phos, TCR activator)
Cc1cccc2cc3ccccc3nc12	none (no result: A-T KAP1 phos)
O=[N+]([O-])c1ccc(-c2nc(C(Cl)Cl)c3ccccc3n2)cc1	Nrf2 block 15µM, A549 viability inconclusive
Cc1ccc(NC(=O)Cn2cc(C(=O)c3cccs3)c3ccccc32)cc1C	Nrf2 block inconclusive (no result: CCT chaperon mod, A-T KAP1 phos, TCR activator)
COc1ccc(NC(=O)Nc2cccc(NC(C)=O)c2)c(OC)c1	CCT chaperon mod -43
COCCNc1nc2c(c(=O)n(C)c(=O)n2C)n1Cc1c(F)cccc1Cl	Nrf2 block 18µM (no result: CCT chaperon mod, A-T KAP1 phos, TCR activator)
CCCCN(C)C(=O)c1oc2ccc(S(=O)(=O)N3CCCCCC3)cc2c1C	Nrf2 block 16µM (no result: TCR activator)
CC1CCN(S(=O)(=O)c2ccc3c(c2)CCN3C(=O)Nc2cccc(Br)c2)CC1	none (no result: CCT chaperon mod, A-T KAP1 phos, TCR activator)
COC(=O)C(=Cc1ccc(-c2ccsc2C(=O)OC)o1)C(=O)OC	A549 viability inconclusive, Nrf2 ARE act 13µM
COc1cccc(C(=O)N2CCN(c3ccc(N4CCOCC4)nn3)CC2)c1	none
Cc1ccc(NC(=O)c2ccc3c(c2)CCC(=O)N3)cc1C	none (no result: CCT chaperon mod, A-T KAP1 phos, TCR activator, Nrf2 ARE act)
CCCNC(=S)Nc1ccc(Cl)cc1C	none
O=C(NC1CCCC1)c1ccc(Cl)s1	none
c1coc(-c2nc3ccccc3s2)c1	Nrf2 block inconclusive, Nrf2 ARE act 11µM (no result: A-T KAP1 phos)
N#Cc1cccc(NCC(=O)Nc2cccc(S(=O)(=O)N3CCCCC3)c2)c1	Nrf2 block inconclusive
COc1ccc2occ(C(=O)c3cccs3)c2c1	Nrf2 block inconclusive, Nrf2 ARE act 10µM
CCOC(=O)c1c(C)nc2sc3c(=O)n(-c4ccc(C)cc4)cnc3c2c1-c1ccc(OC)cc1	none
COc1cccc(CNC(=O)CN(C)S(=O)(=O)c2ccc3[nH]c4c(c3c2)CCCC4)c1	none (no result: CCT chaperon mod, A-T KAP1 phos, TCR activator)
